Measured values from PubChem BioAssay AID1159580 (chemical genetic matrix, 2015).
The whole screen tested about 5,500 compounds, of which about 2,000 (36%) were called active. Inconclusive results (about 18%) are left out. Rule as the data show it: active = normalized growth mostly below about 0.91 (no sharp cut-off); inconclusive = no clear call, values can overlap the other calls; inactive = mostly above about 0.92. This is one part of the list.

Test: chemical genetic growth profiling, strain panel (AID 1159580);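 also: tested at 20 µM; growth read once vehicle control cultures reached saturation at 30 °C; 1 = growth at the plate median or of vehicle wells; lower values mean less growth of the strain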
Details: growth OD

Measured: normalized growth

C=C(C)C1CCC(C)(O)C2CC3OC3(C)C2C1 (stereo unspecified)
inactive: S. cerevisiae deletion strains, locus YAL013W, strain DEP1, hits give low values 1.01 | S. cerevisiae deletion strains, locus YBR021W, strain FUR4, hits give low values 1.02 | S. cerevisiae deletion strains, locus YBR229C, strain ROT2, hits give low values 1.01 | S. cerevisiae deletion strains, locus YCL029C, strain bik1, hits give low values 1.02 | S. cerevisiae deletion strains, locus YDL035C, strain GPR1, hits give low values 1.01 | S. cerevisiae deletion strains, locus YDL074C, strain BRE1, hits give low values 0.99 | S. cerevisiae deletion strains, locus YDL101C, strain DUN1, hits give low values 0.999 | S. cerevisiae deletion strains, locus YDL134C, strain PPH21, hits give low values 1 | S. cerevisiae deletion strains, locus YDL185W, strain tfp1, hits give low values 1.01 | S. cerevisiae deletion strains, locus YDL192W, strain arf1, hits give low values 1.02 | S. cerevisiae deletion strains, locus YDR101C, strain arx1, hits give low values 1 | S. cerevisiae deletion strains, locus YDR150W, strain NUM1, hits give low values 1.02 | S. cerevisiae deletion strains, locus YDR162C, strain NBP2, hits give low values 0.995 | S. cerevisiae deletion strains, locus YDR318W, strain mcm21, hits give low values 1.02 | S. cerevisiae deletion strains, locus YDR388W, hits give low values 1.01 | S. cerevisiae deletion strains, locus YDR502C, strain sam2, hits give low values 1.01 | S. cerevisiae deletion strains, locus YEL061C, strain CIN8, hits give low values 1 | S. cerevisiae deletion strains, locus YER110C, hits give low values 1.01 | S. cerevisiae deletion strains, locus YER155C, strain BEM2, hits give low values 0.999 | S. cerevisiae deletion strains, locus YER167W, strain BCK2, hits give low values 1.01 | S. cerevisiae deletion strains, locus YGL078C, strain dbp3, hits give low values 1.01 | S. cerevisiae deletion strains, locus YGL086W, strain mad1, hits give low values 1.02 | S. cerevisiae deletion strains, locus YGL248W, strain PDE1, hits give low values 1 | S. cerevisiae deletion strains, locus YGR078C, strain PAC10, hits give low values 0.995 | S. cerevisiae deletion strains, locus YGR135W, strain pre9, hits give low values 1 | S. cerevisiae deletion strains, locus YGR229C, strain SMI1, hits give low values 1.03 | S. cerevisiae deletion strains, locus YGR252W, strain gcn5, hits give low values 1.01 | S. cerevisiae deletion strains, locus YHR030C, strain SLT2, hits give low values 1 | S. cerevisiae deletion strains, locus YHR079C, strain IRE1 (second series), hits give low values 1.01 | S. cerevisiae deletion strains, locus YHR094C, strain hxt1, hits give low values 1.01 | S. cerevisiae deletion strains, locus YHR129C, strain ARP1, hits give low values 1 | S. cerevisiae deletion strains, locus YHR200W, strain rpn10, hits give low values 1.01 | S. cerevisiae deletion strains, locus YIL066C, strain RNR3, hits give low values 1.01 | S. cerevisiae deletion strains, locus YIL073C, strain SPO22, hits give low values 1.07 | S. cerevisiae deletion strains, locus YIL125W, strain kgd1, hits give low values 1.01 | S. cerevisiae deletion strains, locus YIR030C, strain dcg1, hits give low values 1 | S. cerevisiae deletion strains, locus YJL095W, strain BCK1, hits give low values 0.978 | S. cerevisiae deletion strains, locus YJL134W, strain LCB3, hits give low values 1.01 | S. cerevisiae deletion strains, locus YJL168C, strain set2, hits give low values 1 | S. cerevisiae deletion strains, locus YJL187C, strain SWE1 (second series), hits give low values 1.01 | S. cerevisiae deletion strains, locus YJR043C, strain POL32, hits give low values 1.03 | S. cerevisiae deletion strains, locus YJR075W, strain HOC1, hits give low values 1.06 | S. cerevisiae deletion strains, locus YKL009W, strain mrt4, hits give low values 1.02 | S. cerevisiae deletion strains, locus YKL068W, hits give low values 1.01 | S. cerevisiae deletion strains, locus YKL085W, strain MDH1 (second series), hits give low values 1 | S. cerevisiae deletion strains, locus YKL085W, strain MDH1, hits give low values 1 | S. cerevisiae deletion strains, locus YKL190W, strain CNB1, hits give low values 1 | S. cerevisiae deletion strains, locus YKR001C, strain vps1, hits give low values 1.02 | S. cerevisiae deletion strains, locus YLR039C, strain RIC1, hits give low values 0.992 | S. cerevisiae deletion strains, locus YLR058C, strain SHM2, hits give low values 1.01 | S. cerevisiae deletion strains, locus YLR102C, strain apc9, hits give low values 1.01 | S. cerevisiae deletion strains, locus YLR262C, strain YPT6, hits give low values 0.999 | S. cerevisiae deletion strains, locus YLR268W, strain sec22, hits give low values 1.01 | S. cerevisiae deletion strains, locus YLR330W, strain CHS5, hits give low values 1 | S. cerevisiae deletion strains, locus YLR342W, strain FKS1 (second series), hits give low values 1.04 | S. cerevisiae deletion strains, locus YLR371W, strain rom2, hits give low values 1.01 | S. cerevisiae deletion strains, locus YLR418C, strain cdc73, hits give low values 0.992 | S. cerevisiae deletion strains, locus YML016C, strain PPZ1, hits give low values 0.995 | S. cerevisiae deletion strains, locus YML032C, strain rad52, hits give low values 1.02 | S. cerevisiae deletion strains, locus YML124C, strain tub3, hits give low values 1.01 | S. cerevisiae deletion strains, locus YMR078C, strain ctf18, hits give low values 1.01 | S. cerevisiae deletion strains, locus YMR223W, strain ubp8, hits give low values 1.01 | S. cerevisiae deletion strains, locus YMR263W, strain SAP30, hits give low values 1 | S. cerevisiae deletion strains, locus YMR307W, strain GAS1, hits give low values 1.03 | S. cerevisiae deletion strains, locus YNL067W, strain RPL9B, hits give low values 1.02 | S. cerevisiae deletion strains, locus YNL128W, strain TEP1, hits give low values 0.99 | S. cerevisiae deletion strains, locus YNL153C, strain GIM3, hits give low values 1 | S. cerevisiae deletion strains, locus YNL233W, strain BNI4, hits give low values 0.998 | S. cerevisiae deletion strains, locus YNL250W, strain rad50, hits give low values 1.02 | S. cerevisiae deletion strains, locus YNL271C, strain bni1, hits give low values 1.01 | S. cerevisiae deletion strains, locus YNL298W, strain CLA4, hits give low values 1.01 | S. cerevisiae deletion strains, locus YNL307C, strain MCK1, hits give low values 1.02 | S. cerevisiae deletion strains, locus YNL322C, strain KRE1, hits give low values 1.01 | S. cerevisiae deletion strains, locus YNR052C, strain pop2, hits give low values 1.02 | S. cerevisiae deletion strains, locus YOL006C, strain TOP1, hits give low values 0.996 | S. cerevisiae deletion strains, locus YOL012C, strain htz1 0.919 | S. cerevisiae deletion strains, locus YOL147C, strain pex11, hits give low values 1.01 | S. cerevisiae deletion strains, locus YOR061W, strain CKA2, hits give low values 1 | S. cerevisiae deletion strains, locus YOR069W, strain VPS5, hits give low values 1.01 | S. cerevisiae deletion strains, locus YOR136W, strain idh2, hits give low values 1.03 | S. cerevisiae deletion strains, locus YOR144C, strain elg1, hits give low values 1.01 | S. cerevisiae deletion strains, locus YOR184W, strain ser1, hits give low values 1.03 | S. cerevisiae deletion strains, locus YOR316C, strain cot1, hits give low values 1.01 | S. cerevisiae deletion strains, locus YPL055C, strain LGE1, hits give low values 1 | S. cerevisiae deletion strains, locus YPL241C, strain CIN2, hits give low values 1 | S. cerevisiae deletion strains, locus YPR119W, strain clb2, hits give low values 1.01 | S. cerevisiae deletion strains, locus YPR141C, strain kar3, hits give low values 1.01 | S. cerevisiae deletion strains, locus YPR163C, strain tif3, hits give low values 1.02 | S. cerevisiae deletion strains, locus YPR167C, strain met16, hits give low values 1.01 | S. cerevisiae deletion strains, strain wtn01, hits give low values 1 | S. cerevisiae strains, strain wild type, hits give low values 1.04
